RXFP1 antagonist: antagonists of human relaxin receptor RXFP1 | Q9HBX9 | HEK293-RXFP1, relaxin-stimulated cAMP HTRF, 30 min; stronger effect = lower value | activity change, negative = inhibition, % at 57.5 µM | 0.59% of 350,000 active | AID 1259400;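 active means activity change of -60% or lower, but not beyond a set lower limit; inconclusive means change between -60% and -40%, or beyond the set limit; inactive means change above -40%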; further: on the % scale 0 is the no-effect control and ±100 the full control effect
Target sequence (Q9HBX9 whole entry, looked up): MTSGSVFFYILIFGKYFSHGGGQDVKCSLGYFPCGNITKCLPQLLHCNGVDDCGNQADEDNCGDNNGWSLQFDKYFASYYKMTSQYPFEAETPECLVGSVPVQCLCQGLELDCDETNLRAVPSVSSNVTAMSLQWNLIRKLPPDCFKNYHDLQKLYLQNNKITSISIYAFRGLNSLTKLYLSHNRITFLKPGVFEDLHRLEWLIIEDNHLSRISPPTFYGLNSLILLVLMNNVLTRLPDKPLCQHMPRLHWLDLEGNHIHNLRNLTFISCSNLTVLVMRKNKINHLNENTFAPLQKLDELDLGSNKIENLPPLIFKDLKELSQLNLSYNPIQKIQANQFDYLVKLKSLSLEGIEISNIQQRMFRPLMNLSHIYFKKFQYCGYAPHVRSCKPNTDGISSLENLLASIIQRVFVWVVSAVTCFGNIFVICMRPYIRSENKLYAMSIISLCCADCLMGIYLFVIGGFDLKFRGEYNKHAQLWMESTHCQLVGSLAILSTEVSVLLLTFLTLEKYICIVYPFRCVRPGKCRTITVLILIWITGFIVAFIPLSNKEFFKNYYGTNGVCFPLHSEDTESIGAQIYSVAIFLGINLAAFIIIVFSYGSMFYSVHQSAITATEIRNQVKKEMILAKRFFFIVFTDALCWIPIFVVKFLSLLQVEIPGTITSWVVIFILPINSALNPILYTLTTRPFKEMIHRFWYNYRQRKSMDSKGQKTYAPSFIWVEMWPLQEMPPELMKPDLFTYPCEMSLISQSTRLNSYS
gsp ag: activates gsp, the McCune-Albright syndrome mutation | Potency, µM (highest dose often 76.9 µM), inactives show top-dose activation (cAMP increase), usual class: activators | 0.13% of 340,000 active | gsp mutant cells, cAMP HTRF, 30 min; active means well fitted activation curve with a large enough effect; inconclusive means small, poorly fitted or top-dose-only effect, or another doubt; inactive means no such curve, though single readings can be large or run the other way; cell line not stated here;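 further: phosphodiesterase inhibitor Ro 20-1724 added with compounds to block cAMP breakdown; potency means the concentration at half of the fitted maximal effect; nearly all actives have a fitted effect of over 60% in size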
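Cells stably selected in G418 were plated at 2000/well, grown 16-24 hr, then given compounds in DMSO with the PDE inhibitor […] (300 uM solution added) for 30 min at 37C; cAMP was read by HTRF.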
gsp antag: antagonists of gsp mutant (McCune-Albright syndrome); AID 624288; gsp-mutant cells, cAMP HTRF, 30 min; 0.4% of 340,000 active; Potency, µM (top dose mostly 76.9 µM), without a hit: top-dose activity change, negative = inhibition, most hits filed as inhibitors; calls by dose curve; cell line not stated here;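 further: intracellular cAMP measured with PDE inhibitor Ro 20-1724 present during compound exposure; potency means the concentration at half of the fitted maximal effect; on the % scale 0 is the no-effect control and ±100 the full control effect; nearly all actives have a fitted effect of over 65% in size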
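HTRF cAMP measurement after 30 min RT detection following 30 min, 37C compound treatment alongside […] (added as 300 uM solution) in G418-selected cells seeded at 2000/well and grown 16–24 h.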
RXFP1 ag: RXFP1 (human) receptor agonism; Potency, µM (titrated, usually from 57.5 µM), for the others: at the top dose activation, usual class: activators; 0.3% of 370,000 active; Q9HBX9; HEK293T-RXFP1 cAMP TR-FRET, 30 min; response scale: percent of porcine relaxin response, buffer zero; further: potency means the concentration at half of the fitted maximal effect; on the % scale 0 is the no-effect control and ±100 the full control effect; nearly all actives have a fitted effect of over 60% in size
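HEK293T cells stably expressing RXFP1 were pretreated with the PDE4 inhibitor Ro 20174, exposed to compounds for 30 min at 37C, lysed, and cAMP was read by TR-FRET. Data normalized to buffer (basal) and 29 nM porcine relaxin (100%).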
p53 reactivator: mutant p53 re-activation in reporter cells. 0.063% of 320,000 active. Potency, µM (titrated, usually from 92.2 µM), without a hit: at the top dose activity change, positive = activation, most hits filed as activators. AID 504706. H1299 p53-A138V BP100-luciferase reporter, luminescence, 24 h; further: potency means the concentration at half of the fitted maximal effect; % of control where 0% means no effect; nearly all actives have a fitted effect of over 45% in size
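p53-null H1299 cells stably carrying temperature-sensitive p53-A138V and a BP100-luciferase reporter were pinned with compounds (4-point, 1:5 series) and held 24 hrs at 37 deg C. Luminescence was read 10 min after detection reagent.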
Tb PFK block: inhibitors of T. brucei phosphofructokinase; AID 485367; O15648; T. brucei PFK, ADP-Glo luminescence; Potency, µM (top dose mostly 57.5 µM), for inactives: at the top dose activity, negative = inhibition, hits mostly inhibitors; 0.17% of 330,000 active;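 further: potency means the concentration at half of the fitted maximal effect; 0% = uninhibited 1x PFK enzyme wells and -100% = no-enzyme wells; nearly all actives have a fitted effect of over 60% in size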
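Compounds were pin-transferred as a titration series up to 57 uM into substrate buffer (0.5 mM F6P, 0.1 mM ATP, pH 8.0), then 1.25 nM PFK was added and reactions ran 45 min before ADP-Glo detection.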
Numbers without * were called inactive; [ ] = another dose, or the depositor's remark. This is a sample that favours compounds with a hit; in the whole collection about 1.1% have one here. Unless noted, the call rests on the fitted dose curve; in most records, active means well fitted curve in the direction sought with a large enough effect; inconclusive means small, poorly fitted or top-dose-only effect, or another doubt; inactive means no such curve, though single readings can be large; an effect the other way counts as inactive or inconclusive.

Results for COc1ccc(N2C(=O)NC3CC2(C)Oc2ccc(Br)cc23)cc1OC (stereo unspecified) ?
RXFP1 antagonist: -3.3; gsp ag: -3.9%; gsp antag: -6.0%; RXFP1 ag: -1.7%; p53 reactivator: -13.2%; Tb PFK block: -0.2%

What do the screens show for `Cc1c(Cl)cccc1N1C(=O)CC(NNC(=O)c2ccc3c(c2)OCO3)C1=O` (stereo unspecified)?
RXFP1 antagonist: -4.5; gsp ag: 2.1%; gsp antag: -4.2%; p53 reactivator: -1.4%; Tb PFK block: 8.4%

How did COC(=O)c1c(-c2ccc3ccccc3c2)csc1NC(=O)Cc1ccc(OC)c(OC)c1 do in these assays?
RXFP1 antagonist: -17.6; gsp ag: -17.9%; gsp antag: inconclusive; RXFP1 ag: 1.8%; p53 reactivator: 6.1%; Tb PFK block: -2.5%

Results for COc1ccccc1-c1c(C)nn2c(N3CCCCCC3)cc(C)nc12 ?
gsp ag: 1.4%; gsp antag: 35.5µM*; RXFP1 ag: 3.2%; p53 reactivator: -13.4%; Tb PFK block: 2.2%

What do the screens show for `COc1cc(OC)cc(C(=O)NCC(=O)OCC(=O)/C=C2/N(C)c3ccccc3C2(C)C)c1`?
RXFP1 antagonist: -0.7; gsp ag: -7.5%; gsp antag: inconclusive; RXFP1 ag: 4.2%; p53 reactivator: -6.9%; Tb PFK block: 2.5%

How did CCc1ccc(C(=O)C(C)OC(=O)Cn2cnc3c2c(=O)n(C)c(=O)n3C)cc1 (stereo unspecified) do in these assays?
RXFP1 antagonist: -5.3; gsp ag: 0.6%; gsp antag: 8.5%; RXFP1 ag: 6.0%; p53 reactivator: -0.2%; Tb PFK block: -0.4%

How did COc1cc2[nH]cc(C(=O)NCc3cccs3)c(=O)c2cc1OC do in these assays?
RXFP1 antagonist: -9.2; gsp ag: -44.3%; gsp antag: 13.3%

What do the screens show for `c1ccc(N2CC3CCc4ccccc4C3=N2)cc1` (stereo unspecified)?
RXFP1 antagonist: 5.0; gsp ag: 10µM*; gsp antag: 9.2%; RXFP1 ag: 19.2%; p53 reactivator: 44.7µM*; Tb PFK block: -1.2%

Results for CC1(C)CC2(CC(c3ccc(F)cc3)c3ccc(O)cc3O2)NC(=S)N1 (stereo unspecified) ?
RXFP1 antagonist: -18.7; gsp ag: -42.4%; gsp antag: -10.0%; RXFP1 ag: 0.0%; p53 reactivator: -6.1%; Tb PFK block: 4.3%

How did O=C(CN1C(=O)S/C(=C\c2ccc(O)cc2)C1=O)c1ccccc1 do in these assays?
RXFP1 antagonist: inconclusive; gsp ag: 14.4%[15.4 µM]; gsp antag: -15.1%; RXFP1 ag: -2.5%; p53 reactivator: 5.7%; Tb PFK block: -1.6%

Results for CCN1CCN(c2ccc(S(=O)(=O)N3CCOCC3)cc2NC(=O)c2cccc([N+](=O)[O-])c2)CC1 ?
RXFP1 antagonist: -4.5; gsp ag: 25.1µM*; gsp antag: 9.1%; p53 reactivator: 1.3%; Tb PFK block: 0.4%

How did CSc1nc(C)cc(SCC(=O)Nc2ccccc2)n1 do in these assays?
RXFP1 antagonist: -8.5; gsp ag: 31.6µM*; gsp antag: inconclusive; RXFP1 ag: 1.7%; p53 reactivator: -5.4%; Tb PFK block: -6.3%

Results for O=[N+]([O-])c1ccc2nc(-c3ccc(Cl)cc3)[nH]c2c1 ?
RXFP1 antagonist: -29.7; gsp ag: -4.9%; gsp antag: 35.5µM*; RXFP1 ag: 0.2%; p53 reactivator: inconclusive; Tb PFK block: -2.6%

Results for COc1ccccc1NC(=O)c1cc2ccc3cccnc3c2[nH]1 ?
RXFP1 antagonist: -71.5*; RXFP1 ag: 0.1%

Results for CCc1nc(-c2cc(S(=O)(=O)N3CCN(c4ccccc4OC)CC3)ccc2OC)no1 ?
RXFP1 antagonist: -9.3; RXFP1 ag: 0.8%

How did Cc1ccc(CS(=O)(=O)c2ncc(Cl)c(C(=O)Nc3ccc(OC(F)F)cc3)n2)cc1 do in these assays?
RXFP1 antagonist: -65.5*; gsp ag: -6.7%[15.4 µM]; gsp antag: inconclusive; RXFP1 ag: -1.1%; p53 reactivator: -28.3%; Tb PFK block: -4.2%

What do the screens show for `CCCOc1ccc(C(CC(=O)O)NC(=O)Cc2ccccc2)cc1` (stereo unspecified)?
RXFP1 antagonist: 9.0; gsp ag: -20.0%; gsp antag: 0.1%; RXFP1 ag: 0.0%; p53 reactivator: -9.8%; Tb PFK block: 3.9%

How did Cc1ccc(S(=O)(=O)N2CCOCC2)cc1NC(=O)c1cc([N+](=O)[O-])ccc1N1CCOCC1 do in these assays?
RXFP1 antagonist: -6.8; gsp ag: 11.2µM*; gsp antag: 6.6%; RXFP1 ag: 12.4%; p53 reactivator: 0.3%; Tb PFK block: -15.1%

What do the screens show for `O=C(C1CCCCC1)N(Cc1cccnc1)c1nc2c(F)cc(F)cc2s1`?
RXFP1 antagonist: -101.8*; RXFP1 ag: 2.0%

Results for CCS(=O)(=O)c1nc(S(=O)(=O)c2ccc(C)cc2)c(N2CC(C)OC(C)C2)s1 (stereo unspecified) ?
RXFP1 antagonist: -14.5; gsp ag: inconclusive; gsp antag: 4.4%; RXFP1 ag: 28.2µM*; p53 reactivator: -6.1%; Tb PFK block: -3.1%

Results for CN1C(=O)CC(N2CCC(c3nc4ccccc4s3)CC2)C1=O (stereo unspecified) ?
RXFP1 antagonist: 6.2; gsp ag: 5.1%; gsp antag: 13.6%; RXFP1 ag: -1.9%; p53 reactivator: 18.6%; Tb PFK block: -4.8%

How did CCOC(=O)c1sc(NC(=O)c2cc(-c3ccc(C)cc3)nc3ccccc23)c(C#N)c1C do in these assays?
RXFP1 antagonist: -26.8; gsp ag: 8.6%; gsp antag: 14.1%; RXFP1 ag: 1.8%; p53 reactivator: 1.7%; Tb PFK block: -2.7%

What do the screens show for `O=c1c2[nH]c3ccc(Cl)cc3c2ncn1CCN1CCCCC1`?
RXFP1 antagonist: -13.9; gsp ag: -4.1%; gsp antag: 3.2%; RXFP1 ag: 1.2%; p53 reactivator: 6.2%; Tb PFK block: -3.2%

What do the screens show for `O=C(CCS(=O)(=O)c1ccccc1)Nc1ccc(-c2nc3ccccc3s2)cc1`?
RXFP1 antagonist: -15.7; gsp ag: -13.0%[15.4 µM]; gsp antag: 6.8%; RXFP1 ag: 0.2%; Tb PFK block: 4.8%

What do the screens show for `COCCCn1c(=O)c2sccc2n2c(CCCC(=O)N3CCN(c4ccccn4)CC3)nnc12`?
RXFP1 antagonist: -14.5; gsp ag: inconclusive; gsp antag: 3.7%; RXFP1 ag: 24.4%; p53 reactivator: 6.8%; Tb PFK block: 2.5%

What do the screens show for `Cc1nc2sc3c(=O)[nH]nnc3c2c(C)c1Br`?
RXFP1 antagonist: -9.7; gsp ag: inconclusive; gsp antag: 50.1µM*; RXFP1 ag: -0.7%; p53 reactivator: 1.4%; Tb PFK block: 1.3%

How did CCCCCC(O)(c1ccc(OC)cc1)C(CN1CCOCC1)c1ccccc1 (stereo unspecified) do in these assays?
RXFP1 antagonist: -60.7*; gsp ag: -7.2%; gsp antag: -20.1%; RXFP1 ag: 4.1%; p53 reactivator: -5.8%; Tb PFK block: -8.3%
